PubChem BioAssay AID2330 (Broad Institute, 2010)
Out of some 37,000 compounds screened, about 2,800 (7.6%) were called active. Roughly 1% stayed inconclusive and do not appear here. For the sample, actives were picked, then their nearest neighbours and some compounds at random. Unmarked numbers belong to inactive results. Cut-off read from the data, not from the text of the source: active = inhibition above about 80%; inconclusive = no clear call, values can overlap the other calls; inactive = below that.

Assay: NOMO-1 AML cell viability reduction, primary screen, STK33 inhibitor project, CellTiter-Glo luminescence (AID 2330)
Settings: NOMO-1 AML viability, 72 h, hits give high values, concentration not given here

In order of falling inhibition:
1. Cc1ccc2nc(-c3ccncc3)cc(C(=O)NCc3ccccn3)c2c1  53.9%
2. C[C@H]1CN([C@@H](C)CO)C(=O)Cc2cc(NS(=O)(=O)c3ccc(Cl)cc3)ccc2O[C@@H]1CN(C)S(=O)(=O)c1ccccc1  48.5%
3. Cc1ccc(Cl)cc1NC(=O)CN(c1cccc(Cl)c1C)S(C)(=O)=O  47.6%
4. O=C(CC(=O)c1ccccc1O)c1ccccc1  42.5%
5. C[C@@H]1CN([C@@H](C)CO)C(=O)c2cccc(NC(=O)c3ccc(-c4nccs4)cc3)c2O[C@@H]1CN(C)Cc1ccncc1  35.3%
6. Cc1c(C(=O)N2CCOCC2)[nH]c2ccc(OCc3ccccc3)cc12  34.1%
7. O=C(CSc1nnc(-c2ccncc2)n1-c1ccccc1)Nc1ccc(Cl)c(Cl)c1  33.8%
8. C[C@@H]1CN([C@H](C)CO)C(=O)c2cc(NC(=O)Nc3ccc4c(c3)OCO4)ccc2O[C@@H]1CN(C)C(=O)Nc1ccc(F)cc1  33.1%
9. Cc1ccc(S(=O)(=O)N(C)C[C@H]2Oc3ccc(NC(=O)C4CC4)cc3C(=O)N([C@H](C)CO)C[C@H]2C)cc1  32.5%
10. Cc1noc(C)c1NC(=O)Nc1ccc2c(c1)C(=O)N([C@H](C)CO)C[C@H](C)[C@H](CN(C)Cc1ccc(Oc3ccccc3)cc1)O2  30%
11. CC(=O)Nc1ccc(S(=O)(=O)N2CCCC2C(=O)O)cc1 (centres undefined)  27.5%
12. NC(=O)CSc1nnc(-c2ccccc2F)n1-c1ccccc1  26.5%
13. CCn1c(SCC(=O)Nc2cc(Cl)ccc2OC)nnc1-c1ccc(Br)cc1  25%
14. C[C@H]1CN([C@@H](C)CO)C(=O)c2cccc(NC(=O)c3ccc(-c4nccs4)cc3)c2O[C@H]1CN(C)Cc1ccc(C(=O)O)cc1  23.4%
15. COC(=O)C1=C[C@H](O[C@@H]2O[C@H](CO)[C@@H](O)[C@H](O)[C@H]2O)C[C@H]2[C@]3(C)C[C@@H](c4ccoc4)OC(=O)[C@H]3CC[C@@]12C  22.8%
16. Cc1ccc(S(=O)(=O)N(C)C[C@@H]2Oc3c(NC(=O)Nc4c(C)noc4C)cccc3C(=O)N([C@@H](C)CO)C[C@@H]2C)cc1  22.7%
17. Cc1nnc(SCC(=O)Nc2cc(Cl)ccc2C)s1  22.1%
18. Cc1ccc([N+](=O)[O-])cc1NC(=O)CSC1=NCCS1  21.4%
19. Cc1noc(C)c1S(=O)(=O)Nc1ccc2c(c1)C(=O)N([C@@H](C)CO)C[C@@H](C)[C@H](CN(C)Cc1ccc(-c3ccccc3)cc1)O2  20.3%
20. COC(=O)c1c(NC(=O)c2cc(-c3ccccn3)nc3c(C)cc(C)cc23)sc(C)c1C  19.6%
21. Cc1cc(C(=O)Nc2cccc3c2O[C@@H](CN(C)Cc2ccncc2)[C@@H](C)CN([C@@H](C)CO)C3=O)n(C)n1  19.4%
22. COc1ccc(Cl)cc1NC(=O)CSc1nnc(-c2ccc(Cl)c(Cl)c2)n1C  17.7%
23. Cc1noc(C)c1NC(=O)Nc1ccc2c(c1)C(=O)N([C@@H](C)CO)C[C@H](C)[C@@H](CN(C)C)O2  17.2%
24. COc1ccc(C(C)=O)cc1CSc1nnc(-c2ccc(Br)cc2)n1-c1ccccc1  15.8%
25. COc1ccc(NC(=O)N(C)C[C@@H]2Oc3c(NS(=O)(=O)c4ccc(OC)cc4)cccc3C(=O)N([C@H](C)CO)C[C@@H]2C)cc1  14.6%
26. C[C@@H]1CN([C@H](C)CO)C(=O)c2cccc(NC(=O)c3cnccn3)c2O[C@@H]1CN(C)Cc1ccncc1  13.1%
27. CC(C)NC(=O)N(C)C[C@H]1Oc2c(NS(=O)(=O)c3ccc(Cl)cc3)cccc2C(=O)N([C@@H](C)CO)C[C@H]1C  12.1%
28. Cc1noc(C)c1S(=O)(=O)Nc1cccc2c1O[C@H](CN(C)Cc1ccc(C(F)(F)F)cc1)[C@H](C)CN([C@@H](C)CO)C2=O  11.5%
29. Cc1cc(C(=O)Nc2cccc3c2O[C@@H](CN(C)C(=O)Nc2ccc4c(c2)OCO4)[C@H](C)CN([C@@H](C)CO)C3=O)n(C)n1  11.4%
30. O=c1[nH]c(CSCCO)nc2c1C1(CCCCC1)Cc1ccccc1-2  8.91%
31. COc1ccc(NC(=O)CN2CCN(S(=O)(=O)c3ccc4ccccc4c3)CC2)cc1  8.78%
32. Cc1noc(C)c1S(=O)(=O)Nc1ccc2c(c1)C(=O)N([C@@H](C)CO)C[C@@H](C)[C@H](CN(C)C(=O)Nc1cccc3ccccc13)O2  7.46%
33. COc1ccc(NC(=S)NCc2cc(C)n(C)n2)cc1OC  6.06%
34. C[C@@H]1CN([C@@H](C)CO)C(=O)c2cccc(NC(=O)c3ccncc3)c2O[C@@H]1CN(C)CC1CC1  4.97%
35. C[C@@H]1CN([C@@H](C)CO)C(=O)c2cccc(NC(=O)C3CC3)c2O[C@@H]1CN(C)Cc1ccccc1  4.47%
36. C[C@H](CO)N1C[C@H](C)[C@@H](CN(C)S(C)(=O)=O)Oc2c(NC(=O)c3ccc(-c4nccs4)cc3)cccc2C1=O  3.98%
37. COc1ccc(-c2cc(C(F)(F)F)n3nc(C(=O)NCCCN4CCOCC4)cc3n2)cc1OC  2.66%
38. O=C(CSc1nc2ccccc2o1)Nc1ccccn1  2.56%
39. C[C@H](CO)N1C[C@H](C)[C@H](CN(C)S(C)(=O)=O)Oc2c(NC(=O)c3ccc(-c4nccs4)cc3)cccc2C1=O  1.84%
40. O=C(Nc1ccc(C23CC4CC(CC(C4)C2)C3)cc1)c1cccs1  1.68%
41. C[C@H]1CN([C@@H](C)CO)C(=O)c2cc(NS(=O)(=O)c3cn(C)cn3)ccc2O[C@H]1CN(C)CC1CCCCC1  0.874%
42. C[C@H]1CN([C@@H](C)CO)C(=O)Cc2cc(NC(=O)NC3CCCCC3)ccc2O[C@H]1CN(C)S(=O)(=O)c1ccccc1  0.581%
43. Cc1cc(C(=O)Nc2cccc3c2O[C@@H](CN(C)Cc2ccc(C(=O)O)cc2)[C@H](C)CN([C@@H](C)CO)C3=O)n(C)n1  0.233%
44. COc1ccc(NC(=O)Nc2ccc3c(c2)C(=O)N([C@@H](C)CO)C[C@H](C)[C@@H](CN(C)C(=O)NC2CCCCC2)O3)cc1  -2.68%
45. CC(=O)Nc1ccc(NC(=O)COc2ccccc2C(=O)Nc2cccc(Cl)c2Cl)cc1  -3.66%
46. N#Cc1cccc(CSc2nnc(CCCO)n2-c2ccccc2)c1  -3.86%
47. CC(=O)Nc1ccc(NC(=O)CC2C(=O)Nc3ccccc3N2C(C)=O)cc1 (centres undefined)  -5.07%
48. Cn1nnc2cc(C(=O)N(CCO)c3ccccc3)ccc21  -5.36%
49. CCOc1c(S(=O)(=O)NCc2cccnc2)ccc(Cl)c1Cl  -5.95%
50. C[C@@H]1CN([C@@H](C)CO)C(=O)c2cccc(NC(=O)c3ccc(-c4nccs4)cc3)c2O[C@H]1CN(C)C(=O)Nc1ccccc1  -9.67%
51. CCOc1cc(S(=O)(=O)NC2CC(C)(C)NC(C)(C)C2)ccc1F  -9.77%
52. C[C@@H]1CN([C@@H](C)CO)C(=O)Cc2cc(NC(=O)Cn3cnnn3)ccc2O[C@@H]1CN(C)S(=O)(=O)c1cn(C)cn1  -10.4%
53. CC(C)NC(=O)N(C)C[C@H]1Oc2c(NS(=O)(=O)c3cccs3)cccc2C(=O)N([C@H](C)CO)C[C@H]1C  -11.8%
54. C[C@@H]1CN([C@@H](C)CO)C(=O)c2cccc(NS(=O)(=O)c3cccs3)c2O[C@H]1CN(C)Cc1ccncc1  -14.5%
55. C[C@@H]1CN([C@@H](C)CO)C(=O)c2cccc(NC(=O)c3cnccn3)c2O[C@H]1CN(C)Cc1ccc(C(=O)O)cc1  -15.7%
56. COc1ccc(CN(C)C[C@H]2Oc3c(NC(=O)C4CC4)cccc3C(=O)N([C@@H](C)CO)C[C@H]2C)cc1  -16.6%
57. C[C@@H]1CN([C@H](C)CO)C(=O)c2cccc(NS(=O)(=O)c3cn(C)cn3)c2O[C@H]1CN(C)Cc1ccc(C(=O)O)cc1  -16.7%
58. COc1ccc(OC(C)C(=O)Nc2ccc(OC)c(OC)c2)cc1 (centres undefined)  -22%
59. O=C(CSc1nnc(-c2ccncc2)n1-c1ccc(Cl)cc1)Nc1ccc(C(=O)O)cc1  -34.2%

For Cc1noc(C)c1S(=O)(=O)Nc1ccc2c(c1)C(=O)N([C@@H](C)CO)C[C@H](C)[C@H](CN(C)Cc1ccc(C(=O)Nc3ccccc3N)cc1)O2, the inhibition was 104% (active).
In the case of COC(=O)c1c(NC(=O)c2cc(-c3ccccn3)nc3ccc(Br)cc23)sc(C(=O)N(C)C)c1C, the inhibition is reported as 85.7% (active).
In the case of C[C@@H]1CN([C@@H](C)CO)C(=O)c2cccc(NC(=O)c3ccc(-c4nccs4)cc3)c2O[C@H]1CN(C)Cc1ccc(Cl)c(Cl)c1, the inhibition is reported as 97.3% (active).
In the case of C[C@H](CO)N1C[C@H](C)[C@@H](CN(C)Cc2ccc(C(=O)Nc3ccccc3N)cc2)Oc2c(NC(=O)c3ccc(-c4nccs4)cc3)cccc2C1=O, the inhibition is reported as 138% (active).
In the case of CC(=O)Nc1ccc(Nc2c3c4c(cccc4[nH]c2=O)C(=O)c2ccccc2-3)cc1, the inhibition is reported as 115% (active).
For Cc1ccc(C23CC4CC(CC(CN)(C4)C2)C3)cc1C, the inhibition was 116% (active).
For O=C(CSc1nnc(-c2ccccc2)n1-c1ccc(Cl)cc1)Nc1ccc(Cl)cc1, the inhibition was 83.3% (active).
With COC(=O)CSc1nnc(-c2ccc(Cl)cc2)n1-c1ccc(Br)cc1 the inhibition was 95.1% (active).
With CCn1c(=O)c2c(n3c(SCC(N)=O)nnc13)-c1ccccc1CC21CCCCC1 the inhibition was 98.7% (active).
With O=C(Nc1ccc(OCc2ccccc2)cc1)OCC1CN(Cc2ccccc2)CCO1 (centres undefined) the inhibition was 113% (active).
In the case of COc1ccc(NC(=S)SC)cc1OC, the inhibition is reported as 87.2% (active).
For CC[C@]1(O)C[C@@H]2CN(CCc3c([nH]c4ccccc34)[C@@](C(=O)OC)(c3cc4c(cc3OC)N(C)[C@H]3[C@@](O)(C(=O)OC)[C@H](OC(C)=O)[C@]5(CC)C=CCN6CC[C@]43[C@@H]65)C2)C1, the inhibition was 112% (active).
For Cc1cc(C(=O)Nc2cccc3c2O[C@@H](CN(C)Cc2ccc(C(=O)Nc4ccccc4N)cc2)[C@H](C)CN([C@@H](C)CO)C3=O)n(C)n1, the inhibition was 89.1% (active).
With C[C@@H]1CN([C@H](C)CO)C(=O)c2cccc(NC(=O)c3cnccn3)c2O[C@@H]1CN(C)Cc1ccc(C(=O)Nc2ccccc2N)cc1 the inhibition was 126% (active).
With C[C@H](CO)N1C[C@H](C)[C@@H](CN(C)Cc2ccc(C(=O)Nc3ccccc3N)cc2)Oc2c(NC(=O)C3CC3)cccc2C1=O the inhibition was 106% (active).
